Screens as filed in PubChem.
This excerpt belongs to a sample that is enriched for hits.
AmpC detergent = AmpC beta-lactamase inhibition with detergent present; 370,000 compounds, 0.041% hits; Potency, µM (top dose mostly 114 µM), hits mostly inhibitors; AID 485294; AmpC hydrolysis of nitrocefin, absorbance 480 nm, 0.01% Triton; note: nearly all actives have a fitted effect of over 25% in size
Target sequence (P00811 whole entry, looked up): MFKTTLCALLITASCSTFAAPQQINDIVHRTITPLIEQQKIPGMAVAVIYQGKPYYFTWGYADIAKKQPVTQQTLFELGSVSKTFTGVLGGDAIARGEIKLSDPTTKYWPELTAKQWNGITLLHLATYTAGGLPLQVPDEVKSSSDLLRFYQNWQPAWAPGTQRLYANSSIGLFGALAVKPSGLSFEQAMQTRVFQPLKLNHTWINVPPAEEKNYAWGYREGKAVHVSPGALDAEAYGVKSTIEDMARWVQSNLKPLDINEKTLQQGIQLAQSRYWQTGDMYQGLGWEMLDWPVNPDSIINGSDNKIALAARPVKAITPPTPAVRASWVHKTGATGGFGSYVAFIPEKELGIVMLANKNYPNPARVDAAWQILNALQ
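AmpC (5.3 nM in the dispensed reagent) in 20 mM phosphate pH 7.0 with 0.01% (detergent screen) or 0.0001% Triton X-100 was preincubated with compounds for 15 min at room temperature. Nitrocefin was then added from an 800 uM solution, and hydrolysis was followed at 480 nm.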
AMA1 RON2 block = AMA1-RON2 (P. falciparum) interaction inhibition | AlphaScreen AMA1-biotinylated RON2 peptide binding | Potency, µM (doses to about 58.2 µM), most hits filed as inhibitors | 360,000 compounds, 0.2% hits; note: nearly all actives have a fitted effect of over 45% in size
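AMA1 (3D7) with his tag at 25 nM final met compounds first, then biotinylated RON2 peptide at 25 nM; detection used donor plus acceptor beads, 10 µg/mL apiece, read by AlphaScreen after 30 min at room temperature.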
Cycloheximide cs = counter-screen hit for Shiga toxin inhibitors, cycloheximide | max response, % | cell reporter, cycloheximide protein synthesis inhibition counterscreen | 300,000 compounds, 12% hits; in the data active = max response mostly above about 13%, no sharp cut-off; inactive = mostly below about 14%; note: read at 38.3 µM for the half of the compounds with a filed dose
Shiga toxin inh = inhibitors of Shiga toxin in Vero cells; Vero cells, Shiga toxin protein synthesis inhibition reporter; inhibition, % at 38.7 µM; 290,000 compounds, 9.2% hits; AID 2315; in the data active = inhibition mostly above about 28%, no sharp cut-off; inactive = mostly below about 43%
SARS PLP yeast = SARS-CoV PLP inhibition in yeast; Potency, µM (highest dose often 32.9 µM), most hits filed as activators; S. cerevisiae expressing SARS-CoV PLpro, growth rescue; 330,000 compounds, 0.19% hits; AID 485353; calls by dose curve; note: nearly all actives have a fitted effect of over 55% in size
AmpC inh no detg = inhibitors of E. coli AmpC beta-lactamase without detergent; P00811; AmpC nitrocefin hydrolysis, absorbance 480 nm, 0.0001% Triton; Potency, µM (highest dose often 57.1 µM), hits mostly inhibitors; 330,000 compounds, 0.52% hits; AID 485341; note: nearly all actives have a fitted effect of over 20% in size
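AmpC (5.3 nM in the dispensed reagent) in 20 mM phosphate pH 7.0 with 0.01% (detergent screen) or 0.0001% Triton X-100 was preincubated with compounds for 15 min at room temperature. Nitrocefin was then added from an 800 uM solution, and hydrolysis was followed at 480 nm.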
Numbers stand for hits; i = inactive; ? = inconclusive; nt = not tested or not shown; + = active, no number; [ ] = remark or other dose. Unless noted, calls come from the whole dose curve; as a rule, active = well fitted curve in the direction sought with a large enough effect; inconclusive = small, poorly fitted or top-dose-only effect, or another doubt; inactive = no such curve, though single readings can be large; an effect the other way counts as inactive or inconclusive.

SMILES	AmpC detergent	AMA1 RON2 block	Cycloheximide cs	Shiga toxin inh	SARS PLP yeast	AmpC inh no detg
Cc1ccc(C(=O)N2CCN(S(=O)(=O)c3ccccc3[N+](=O)[O-])C2)cc1	i	i	37	92	i	i
O=C(COC(=O)/C=C/c1cccc(C(F)(F)F)c1)NCc1ccccc1	i	i	i	i	?	7.94µM
Cn1cnnc1SCc1ccc(C(=O)N/N=C(\CCC(=O)O)c2ccc(C(C)(C)C)cc2)cc1	i	i	14	32	i	i
COc1cc(NC(=O)c2cccc(Cl)c2)ccc1NC(=O)c1cccs1	i	i	16	i	i	i
CCOC(=O)Cn1cnc2scc(-c3ccc(C)c(C)c3)c2c1=O	i	i	i	nt	i	i
CC(=O)Nc1cccc(NC(=O)C2CCCO2)c1 (stereo not given)	nt	i	nt	nt	nt	nt
O=C(CSc1nc2ccccc2o1)c1ccccc1	i	i	47	+	i	i
CC(=O)Nc1ccc2nc(NC(=O)c3ccco3)sc2c1	?	i	25	36	i	i
CCCCCCCCNc1nc(Cl)nc(NCCN2CCOCC2)n1	i	i	i	i	i	i
Cc1cccc(NC(=O)c2cnc3ccccn3c2=O)c1	?	i	31.0	21.9	i	i
COc1cccc(/C=N/NC(=O)CNC(=O)CCc2ccccc2)c1O	i	i	30	66	i	i
CC(C)Cc1cc(C(=O)NCc2ccc(Cl)cc2)no1	i	nt	nt	nt	nt	nt
COc1ccc(-c2noc(N3CCC(C(=O)NCCCN4CCCC(C)C4)CC3)n2)cc1 (stereo not given)	?	i	+	i	i	i
CSc1nc2ccc(NC(=O)c3ccco3)cc2s1	i	i	35	57	i	i
O=C(N/N=C/c1ccc([N+](=O)[O-])cc1)c1cnccn1	i	i	i	i	i	i
COc1cc(/C=N/Nc2cccc3cccnc23)cc(OC)c1O	i	i	34.5	68.9	i	i
Cc1ccc(Nc2nc(-c3cccnc3)cs2)cc1C	i	i	50.6	96.3	i	i
CCc1ccc(NC(=O)NCc2cccnc2)cc1	?	i	26.6	i	i	i
Cc1ccc2c([N+](=O)[O-])cccc2n1	i	i	i	i	i	i
COC(=O)c1c(NC(=O)CCCOc2ccc(C(C)(C)C)cc2)sc2c1CCC(C)C2 (stereo not given)	i	nt	nt	nt	nt	nt
Cc1ccc(-c2cc3nc(C)cc(C)n3n2)cc1	i	i	38	78	i	i
O=C(c1ccc2c(c1)C(=O)N(CCCO)C2=O)c1ccc2c(c1)C(=O)N(CCCO)C2=O	i	i	i	i	i	i
N/C(=N\OC(=O)c1ccc2ccccc2c1)c1ccccn1	?	i	i	i	?	i[11.4 µM]
Clc1ccc(C[n+]2csc3ccccc32)cc1	i	i	18.7	42.6	i	i
O=C(NCCc1c[nH]c2ccccc12)c1ccc(S(=O)(=O)NCc2ccco2)cc1	i	i	16.1	i	i	i
SMILES	AmpC detergent	AMA1 RON2 block	Cycloheximide cs	Shiga toxin inh	SARS PLP yeast	AmpC inh no detg
CCOc1cc(/C=C/c2ccc3cccc([N+](=O)[O-])c3n2)ccc1OCC(=O)N(C)C	i	i	i	i	i	i[11.4 µM]
O=C(Nc1cccc2cccnc12)OC(Cl)(Cl)Cl	nt	nt	21.5	i	nt	nt
CCC12CN(C(=O)c3ccc(OC)cc3)CC(CC)(CN(C(=O)c3ccc(OC)cc3)C1)C2=O	i	i	i	i	i	i
COc1ccc(C2CC(=O)Oc3c(C(CCN4CCCC(C)C4)c4ccc(N(C)C)cc4)c(OC)cc(OC)c32)cc1 (stereo not given)	i	18µM	i	i	i	i
COc1cccc(NC(=O)N2CCN(c3cccc(C)c3C)CC2)c1	?	i	38.1	66.2	i	i
CCOC(=O)c1cnc(-c2ccccc2)nc1N(C)C	i	i	47.6	120.4	i	i
CC(C)(C)N1CCC1C(N)=O (stereo not given)	?	nt	i	i	i	i
CCc1ccc(NC(=O)c2ccc3c(=O)n4c(nc3c2)CCCCC4)cc1	i	i	37	47	i	i
CCOc1ccc(C(=O)OCC(=O)N2CCCC2)cc1	i	i	27	59	i	i
Cc1ccnc(NC(=O)C2CCN(S(=O)(=O)c3cccc(C(F)(F)F)c3)CC2)c1	i	i	14	i	i	i
COc1ccc2cc(C3CC(c4cccs4)=NN3S(C)(=O)=O)c(Cl)nc2c1 (stereo not given)	i	i	24.1	i	i	i
O=c1c2ccccc2nnn1CSc1ncnc2ccccc12	i	i	i	i	i	i
O=S(=O)(c1ccc2c(c1)OCO2)N1CCN(c2nnnn2-c2ccccc2)CC1	?	i	35.9	i	i	i
O=C(CSc1nccn1-c1ccc(F)cc1)NCc1ccc2c(c1)OCO2	i	i	i	i	i	i
COC(=O)C(O)(c1ccc(NC(=O)c2ccccc2)cc1)C(F)(F)F (stereo not given)	i	i	51.1	103.1	i	i
O=C(CCN1C(=O)c2cccc3cccc(c23)C1=O)N1CCOCC1	i	i	26	94	i	i
O=C(NCCc1c[nH]c2ccccc12)c1ccc([N+](=O)[O-])cc1	i	i	38.0	79.8	i	i
C(=N/N1CCN(c2ccccc2)CC1)/c1ccncc1	i	?	17.0	29.4	i	i
CCOC(=O)c1ccccc1NC(=O)n1ncc2cc(Cl)ccc21	i	nt	nt	nt	nt	nt
CCc1ccc(C2CC(c3ccc(F)cc3)Nc3nc(N)nn32)cc1 (stereo not given)	i	i	i	i	i	4.5µM
O=C(Nc1cccnc1)c1cc2c(s1)-c1ccccc1OC2	i	i	43.2	53.8	nt	i
Cc1ccc(NC(=O)c2cnn(-c3ccccc3)c2C)cc1	i	i	32	nt	i	i
COc1ccc2ccccc2c1/C=N/NC(=O)c1sc(N)c(C#N)c1C	i	i	i	i	?	i
COCCCNC(=O)c1ccc(-n2c(-c3ccccc3)cc3c2CCCCC3)cc1	i	nt	23	103	nt	nt
COc1ccc(CNC(=O)CC(c2ccc(OC)cc2)N2Cc3ccccc3C2=O)cc1 (stereo not given)	i	nt	nt	nt	nt	nt
SMILES	AmpC detergent	AMA1 RON2 block	Cycloheximide cs	Shiga toxin inh	SARS PLP yeast	AmpC inh no detg
Cc1cc(C(=O)N/N=C/c2c[nH]c3ccccc23)c(C)o1	i	i	27	i	i	i
CC(=O)n1cc(N(C(=O)CCl)c2ccc(C)cc2)c2ccccc21	i	i	22	i	i	i
Cc1cc([N+](=O)[O-])ccc1-c1ccc(/C=N/NC(=O)c2ccc(Br)o2)o1	?	i	i	i	?	i
O=C1NCCN1C(=O)c1cccc(Cl)c1	?	i	i	i	i	i
Cc1ccc(N=c2oc3cc(O)ccc3cc2C(N)=O)cc1	i	i	56.3	80.9	i	i
C/C(=N\NC(=O)c1ccc(OC2OCCOC2Oc2ccc(C(=O)N/N=C(\C)c3ccncc3)cc2)cc1)c1ccncc1 (stereo not given)	i	i	i	i	i	i
CC(C)C(NS(=O)(=O)c1cccs1)C(=O)NCc1ccc2c(c1)OCO2 (stereo not given)	i	i	i	i	i	40µM
O=C1NC(=O)/C(=C\c2ccc(OCc3cccc(C(=O)O)c3)c(Cl)c2)N1	i	i	81	161	i	i
O=C(CNC(=O)c1ccc(Cl)cc1Cl)OCc1nc2ccccc2s1	?	i	i	i	i	i
CNc1ccc(Cl)nn1	i	i	i	i	i	i
COC(=O)N/N=C\c1ccccc1OC/C=C/c1ccccc1	?	i	32	i	i	i
COC(=O)[C@@]12C[C@@H](CC(=O)N3CCN(C(=O)c4ccco4)CC3)C(=O)N(Cc3ccccc3)C1=CCC(C)(C)C2	nt	i	nt	nt	nt	nt
COc1ccc(/C=C/c2onc(C)c2S(=O)(=O)N2CCC(C(=O)N3CCC(C)CC3)CC2)cc1	i	i	i	i	i	i
